Experimental findings from PubChem BioAssay (NCI) are described below.

Assay [1] can be described thus: NCI Yeast Anticancer Drug Screen. Data for the rad50 strain (AID 155).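 Note: 0% = growth of vehicle-only cultures of the same strain.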 The following applies: S. cerevisiae rad50 strain growth inhibition, active compounds read high; at 50.0 µM unless noted. The essentials:
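Inhibition values express reduced yeast growth in compound-treated cultures relative to vehicle-treated controls.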

Assay [2] in a line: NCI Yeast Anticancer Drug Screen. Data for the mec2-1 strain (AID 157). The settings on record: S. cerevisiae mec2-1 strain, active compounds read high; at 50.0 µM unless noted. The essentials:
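Compounds were applied to mec2-1 yeast cells. Their growth was then compared with that of vehicle-treated cultures to give growth inhibition.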

The nature of assay [3]: NCI Yeast Anticancer Drug Screen. Data for the sgs1 mgt1 strain (AID 161).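 Note: 0% = growth of cultures given vehicle only.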 The settings on record: S. cerevisiae sgs1 mgt1 strain, active compounds read high; at 50.0 µM unless noted. The procedure, abridged:
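Compounds are added to genetically altered yeast, and growth is compared with cultures given vehicle alone to give percent inhibition.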

The nature of assay [4]: NCI Yeast Anticancer Drug Screen. Data for the cln2 rad14 strain (AID 165).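 Note: 0% = growth equal to vehicle treated cultures.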 The following applies: S. cerevisiae cln2 rad14 strain, active compounds read high; at 50.0 µM unless noted. The procedure, abridged:
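Strain: cln2 rad14 yeast, altered in cell cycle control and DNA damage repair. Read-out: growth inhibition vs vehicle.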

Assay [5] can be described thus: NCI Yeast Anticancer Drug Screen. Data for the bub3 strain (AID 167). The following applies: S. cerevisiae bub3 mutant strain, active compounds read high; at 50.0 µM unless noted. The procedure, abridged:
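Steps: expose the mutant yeast strain to compound; grow alongside vehicle-treated cultures; measure growth; express inhibition against the vehicle cultures.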

A short description of assay [6]: NCI Yeast Anticancer Drug Screen. Data for the mlh1 rad18 strain (AID 175). The settings on record: S. cerevisiae mlh1 rad18 strain growth inhibition, active compounds read high; at 50.0 µM unless noted. The essentials:
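A repair-deficient yeast strain is exposed to test compound, and growth is scored relative to vehicle-treated controls.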

Each structure is given as a SMILES string. Several values for one entry are separate records, joined by “and”; a condition that tells them apart may be missing. Identical values can stand only once. The panel holds about 79,000 compounds, 15% with a hit somewhere; the sample as a whole holds those more often. A number with no mark means an inactive call. Activity calls are given as the source filed them. Cut-off read from the data, not from the text of the source: active = growth inhibition above about 70%; inactive = the rest.

For the compound `Cc1ccc2[nH]c(C(=O)O)cc2c1`, the growth inhibition in assay [1] was 31.1%; in assay [2], -6.8%; in assay [3], 10.8%; in assay [4], 10.3%; in assay [5], 9%; in assay [6] it was 28.1%.
On to `CN(C)N=Nc1ccc(S(C)(=O)=O)cc1`, for which the growth inhibition in assay [1] was 4.9%; in assay [2] it was 0.6%; in assay [3], 1.5%; in assay [4], -22.1%; in assay [5], 10.1%; in assay [6], 8.1%.
Regarding `CCC(C)(C)c1ccc(C(=O)OC)o1`, the growth inhibition is 4.1% in assay [1]; 16.2% in assay [2]; -5.55% in assay [3]; -13.3% in assay [4]; -7.3% in assay [5]; -13.8% in assay [6].
Turning to `O=C(CNC(=O)C(Cc1ccccc1)N1C(=O)c2ccccc2C1=O)Nc1ccccc1` (stereo not drawn), the growth inhibition was 34.4% in assay [1]; -1.55% in assay [2]; 46.3% in assay [3]; 5% in assay [4]; 17.4% in assay [5]; 6.55% in assay [6].
On to `C1=NC(c2ccccc2)=CN(C2CCCCCCCCCCC2)C1(c1ccccc1)C1CCCCCCCCCCC1` (stereo not drawn), for which the growth inhibition in assay [1] is -18.2%; in assay [2], -8.55%; in assay [3], -12%; in assay [4], -19.4%; in assay [5], 12.3%; in assay [6] it was 13.2%.
For `COC(=O)c1ccc(SCCC(=O)CN2C(=O)c3ccccc3C2=O)cc1`, the growth inhibition in assay [1] is 18.9%; in assay [2], 8.5%; in assay [3], 17.1%; in assay [4] it was 23.1%; in assay [5], 4.1%; in assay [6], 27.8%.
As for `O=[N+]([O-])c1cc(COc2ccc(Cl)c(Cl)c2)ccc1Cl`, the growth inhibition is 1.8% in assay [1]; 30.3% in assay [2]; 38.5% in assay [3]; -0.95% in assay [4]; 46.4% in assay [5]; 35.8% in assay [6].
In the case of `CC(C)(C1CCC([Si](C2CCCCC2)(C2CCCCC2)C2CCCCC2)CC1)[Si](C1CCCCC1)(C1CCCCC1)C1CCCCC1` (stereo not drawn), the growth inhibition in assay [1] is 8%; in assay [2] it was -0.15%; in assay [3], -14.4%; in assay [4] it was -7.2%; in assay [5], 3.3%; in assay [6], -1.95%.
`CN(C)c1ccc(/[N+]([O-])=N/N2C(=O)c3ccccc3C2=O)cc1`: the growth inhibition was -25.1% in assay [1]; -24.4% in assay [2]; -20.9% in assay [3]; -52% in assay [4]; -22.9% in assay [5]; -25.5% in assay [6].
As to `COC(=O)CCSCc1ccccc1`, the growth inhibition in assay [1] was 2.65%; in assay [2], 2.55%; in assay [3], -1.6%; in assay [4] it was -10%; in assay [5], 4.8%; in assay [6] it was 3.55%.
Turning to `N#CSC(C(=O)c1ccccc1)c1ccccc1` (stereo not drawn), the growth inhibition in assay [1] is 94.2% (active); in assay [2] it was 60.6%; in assay [3], 91.2% (active); in assay [4], 89% (active); in assay [5], 95.2% (active); in assay [6] it was 91.3% (active).
Regarding `[N-]=[N+]=C(C(=O)CN1CCCC1=O)S(=O)(=O)c1ccccc1`, the growth inhibition is 10.4% in assay [1]; -6.4% in assay [2]; -6.55% in assay [3]; 9.1% in assay [4]; -2.85% in assay [5]; 16.2% in assay [6].
On to `O=C(OC1CCCCCCC1OC(=O)c1ccc([N+](=O)[O-])cc1)c1ccc([N+](=O)[O-])cc1` (stereo not drawn), for which the growth inhibition is 7.05% in assay [1]; 1.85% in assay [2]; 6.4% in assay [3]; 11.8% in assay [4]; -4.8% in assay [5]; 1.7% in assay [6].
For the compound `Clc1ccc(C2ON=C(c3ccccc3)N2C23CC4CC(CC(C4)C2)C3)cc1Cl` (stereo not drawn), the growth inhibition in assay [1] is 5.65%; in assay [2], -17.6%; in assay [3] it was 2.8%; in assay [4] it was -20%; in assay [5], -7.9%; in assay [6], -1%.
In the case of `Oc1cc(O)c2cc(O)c(-c3ccc(O)c(O)c3)[o+]c2c1`, the growth inhibition is 11.4% in assay [1]; 2.2% in assay [2]; 23.4% in assay [3]; 4.1% in assay [4]; 31.1% in assay [5]; 28.1% in assay [6].
On to `Cc1cccc(NC(=O)Nc2ccccc2F)n1`, for which the growth inhibition in assay [1] is -2.7%; in assay [2], 5.65%; in assay [3], -8.95%; in assay [4], -26.9%; in assay [5], -6.95%; in assay [6] it was -12.1%.
With `Cn1c2ccccc2c2nnc(NCCCO)nc21`, the growth inhibition in assay [1] is 18.9%; in assay [2] it was 21.7%; in assay [3], 18.8%; in assay [4], 43.3%; in assay [5], 25%; in assay [6] it was 11.2%.
In the case of `CCOC(=O)/C(Cc1cc[n+]([O-])cc1)=N/O`, the growth inhibition is 33.5% in assay [1]; 27.3% in assay [2]; 15.2% in assay [3]; 13.5% in assay [4]; 13.6% in assay [5]; 20.5% in assay [6].
For `C(CCC1CO1)CC1CO1` (stereo not drawn), the growth inhibition in assay [1] is 3.25%; in assay [2], -21.1%; in assay [3], -31.6%; in assay [4], -27.2%; in assay [5], -5.45%; in assay [6] it was -22.8%.
Consider `CC1=CC(=C2C=C(C)C(=O)C(C)=C2)C=C(C)C1=O`, for which the growth inhibition in assay [1] was 9.85%; in assay [2], -6.65%; in assay [3] it was 24.4%; in assay [4], -0.25%; in assay [5], 4.25%; in assay [6], 14.2%.
On to `O=C1CN(Cc2ccc3c(c2)OCO3)NO1`, for which the growth inhibition in assay [1] was 15.3%; in assay [2] it was -1.25%; in assay [3], -17.4%; in assay [4], -4.5%; in assay [5] it was -9.35%; in assay [6] it was -26.5%.
As for `Cc1cc2ccccc2cn1`, the growth inhibition in assay [1] was 1% and 29.1%; in assay [2], -23.1% and 16.6%; in assay [3], 5.55% and 19.2%; in assay [4], -30.6% and -34.1%; in assay [5] it was 5.95% and 10.8%; in assay [6] it was 4.75% and 24.6%.
Regarding `CCOc1ccccc1N=C(NC(=O)CC)SC`, the growth inhibition in assay [1] is 39%; in assay [2], 26.8%; in assay [3], -7.15%; in assay [4], 12.1%; in assay [5], 32.3%; in assay [6] it was 52%.
With `Nc1ccccc1S(=O)(=O)Nc1c(N)nc(SCC(=O)O)[nH]c1=O`, the growth inhibition is -15.4% in assay [1]; -21.9% in assay [2]; -10% in assay [3]; -4.2% in assay [4]; -12.9% in assay [5]; 0.65% in assay [6].
As to `O=c1c2cc(O)c(O)cc2oc2cc(O)c(C3OC(CO)C(O)C(O)C3O)c(O)c12` (stereo not drawn), the growth inhibition in assay [1] was 14.2%; in assay [2], 1.1%; in assay [3] it was -27.7%; in assay [4], 6.45%; in assay [5], -41.4%; in assay [6] it was -77.1%.
As to `C=CCCCCCCC=C`, the growth inhibition in assay [1] was -23.6%; in assay [2], -43%; in assay [3], -4.1%; in assay [4], 2.45%; in assay [5], -34.2%; in assay [6], -19.4%.
Take `O=C(NCCCl)NC1C(O)OC(CO)C(O)C1O` (stereo not drawn): the growth inhibition in assay [1] was 93.2% (active); in assay [2], 96% (active); in assay [3], 93.8% (active); in assay [4], 76.5% (active); in assay [5] it was 96.8% (active); in assay [6] it was 96.7% (active).
In the case of `CCCCCCCSCC(=O)OCC`, the growth inhibition was -12.6% in assay [1]; -19.8% in assay [2]; -22.5% in assay [3]; 7.2% in assay [4]; -6.5% in assay [5]; -5.75% in assay [6].
Regarding `CN(CCO)CCCC1COc2ccccc2O1` (stereo not drawn), the growth inhibition in assay [1] is -31.6%; in assay [2], -39.1%; in assay [3], -21.1%; in assay [4] it was 6.5%; in assay [5], -8.65%; in assay [6], -8.35%.
Regarding `O=C(CO)C(O)C(O)C(O)C(O)CO` (stereo not drawn), the growth inhibition in assay [1] is 19.2% and -6.1%; in assay [2], 4.7% and 1.6%; in assay [3] it was 20.3% and 3.4%; in assay [4], -1.1% and -1.05%; in assay [5], 32.5% and -3.2%; in assay [6] it was 20.9% and 5.8%.
Regarding `Oc1cccnc1Cl`, the growth inhibition in assay [1] is 12.9%; in assay [2], -13.7%; in assay [3], 17.4%; in assay [4], 9.2%; in assay [5], 13.7%; in assay [6], 2.5%.
As to `CNC(=O)OCc1c(COC(=O)NC)c(C)n(-c2ccc(Cl)cc2)c1C`, the growth inhibition in assay [1] was 38.8%; in assay [2] it was 40.4%; in assay [3], 83.2% (active); in assay [4], 24.6%; in assay [5] it was 84.5% (active); in assay [6] it was 91.3% (active).
For the compound `COc1cc(C(O)C2C(=O)OCC2C2(c3ccc4c(c3)OCO4)SCCCS2)cc(OC)c1OC` (stereo not drawn), the growth inhibition is 36.1% and -8.8% in assay [1]; -2.8% and -8.95% in assay [2]; 35.4% and -21.5% in assay [3]; 7.2% and 1.7% in assay [4]; 10.1% and -2.95% in assay [5]; 1.45% and 17.2% in assay [6].
Turning to `CC(=O)Nc1ccc2nc(SC(C)C)sc2c1`, the growth inhibition was 39.4% in assay [1]; 7.7% in assay [2]; 31.6% in assay [3]; 17.4% in assay [4]; 13.1% in assay [5]; 19.9% in assay [6].
For the compound `O=c1cc(CBr)c2ccc(O)cc2o1`, the growth inhibition in assay [1] was -34.1%; in assay [2], 2.55%; in assay [3], -23.8%; in assay [4] it was 8.3%; in assay [5], -18.2%; in assay [6], -44.5%.
In the case of `CC[N+](CC)(CC)CCOc1nc(OCC[N+](CC)(CC)CC)nc(OCC[N+](CC)(CC)CC)n1`, the growth inhibition was 11.8% in assay [1]; 11% in assay [2]; 10.3% in assay [3]; 9.1% in assay [4]; 17.1% in assay [5]; 35% in assay [6].
For the compound `O=S(=O)(Cl)c1ccc(Cl)cc1`, the growth inhibition in assay [1] is -4.6%; in assay [2], 13.1%; in assay [3], 6.8%; in assay [4] it was 1.5%; in assay [5], -16.6%; in assay [6], -7.25%.
`Cc1ccc2[nH]c3c(c2c1)C(=O)CCC3`: the growth inhibition is -7.6% in assay [1]; -2.95% in assay [2]; -12.3% in assay [3]; -20.7% in assay [4]; -17.9% in assay [5]; -1.55% in assay [6].
